Hit rate of the full screen: of about 650,000 compounds, about 6,800 (1%) were called active. The full list was thinned out, with actives kept by preference. Unmarked numbers belong to inactive results. Rule as the data show it: active = activation above about 4.9%; inactive = the rest.
These molecules were tested against G-protein coupled receptor 151 (Homo sapiens) (UniProt Q8TDV0) (assay: activators of human GPR151, primary screen, cell-based, PathHunter beta-arrestin, luminescence (AID 1508602;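 also: 0% = median of compound wells and 100% = cells with positive control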)). Conditions: PathHunter beta-arrestin GPR151 cells, at 11.2 µM, hits give high values.
Sequence of G-protein coupled receptor 151 (Homo sapiens) (Q8TDV0 whole entry, looked up): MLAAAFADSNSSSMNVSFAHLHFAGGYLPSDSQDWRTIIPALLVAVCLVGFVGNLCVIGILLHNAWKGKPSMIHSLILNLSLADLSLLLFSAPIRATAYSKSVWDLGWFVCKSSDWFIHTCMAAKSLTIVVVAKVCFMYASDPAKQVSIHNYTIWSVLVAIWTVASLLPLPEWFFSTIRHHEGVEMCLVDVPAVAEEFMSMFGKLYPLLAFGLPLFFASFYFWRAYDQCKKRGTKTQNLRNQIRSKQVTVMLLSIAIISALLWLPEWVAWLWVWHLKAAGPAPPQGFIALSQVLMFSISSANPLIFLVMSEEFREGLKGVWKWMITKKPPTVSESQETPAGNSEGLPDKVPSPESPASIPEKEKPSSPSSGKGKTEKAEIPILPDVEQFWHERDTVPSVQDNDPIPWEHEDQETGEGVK

| Compound | activation |
| --- | --- |
| CC(=O)NCc1nnc2n1CCN(Cc1ccc(-c3ccccc3)cc1)CC2 | -0.371% |
| CCc1ccc(NC(=O)CCS(=O)(=O)c2cc3c(cc2Cl)NC(=O)CO3)cc1 | 0.977% |
| CCOc1c(Cl)cc(CNCc2ccccc2)cc1OC | 5.18% (active) |
| CCc1ccc(CN(C)C(=O)CC2(c3ccccc3Cl)CC(=O)N(C)C2=O)cc1 (stereo unspecified) | 0.519% |
| O=C(Nc1cccc(NC(=O)c2cccc(Cl)c2Cl)c1)c1ccco1 | -0.952% |
| CC(C)NC(=O)C12CCC(C)(C(=O)O1)C2(C)C (stereo unspecified) | 0.406% |
| Cc1ccc(C2=N/C(=C\c3cccc(Cl)c3)C(=O)O2)cc1 | -1.7% |
| Cn1ncc2c(NNC(=O)Cc3cccc4ccccc34)ncnc21 | 6.03% (active) |
| CCNc1nc(NC(C)C)nc(OCCOC(C)=O)n1 | 5.11% (active) |
| CCOc1nn(CC)cc1-c1nnc(SCC(=O)NC)n1C | 1.61% |
| O=C1c2cccc([N+](=O)[O-])c2C(=O)N1c1ccc2ccccc2c1 | 0.404% |
| Cc1sc(NC(=O)CN(C(=O)c2cccc(F)c2)C2CCCC2)c(C(N)=O)c1C | 0.439% |
| O=C(CC1C(=O)NCCN1CCc1ccccc1)NCCCn1ncc2ccccc21 (stereo unspecified) | 0.711% |
| FC(F)(F)c1cccc(CNc2ccnc(N3CCOCC3)n2)c1 | 0.285% |
| O=C(Cc1ccccc1)N1CCCc2ccccc21 | 0.472% |
| COc1cccc(/C=N/N=C2/NC(=O)CS2)c1O | -1.32% |
| O=C(CCCOc1ccc(Cl)cc1)NCc1ccco1 | -1.43% |
| CCOC(=O)C(=O)NCC1COc2ccccc2O1 (stereo unspecified) | 0.866% |
| COc1ccc(/C=C/C(=O)NCCSc2ccccn2)cc1 | -0.668% |
| Cc1nnc(C)n1/N=C/c1ccc(Br)cc1 | 0.537% |
| CC(Nc1n[nH]c(=O)[nH]c1=O)C(=O)N/N=C/c1cccnc1 (stereo unspecified) | -0.752% |
| CC(=O)Nc1cccc(-c2cnc3[nH]c(=O)n([C@@H](C)c4ccccc4)c3n2)c1 | 0.0611% |
| COC(=O)c1ccccc1NC(=O)c1ccc(CN(c2ccc(C)c(C)c2)S(C)(=O)=O)cc1 | -0.0331% |

| Compound | activation |
| --- | --- |
| COc1ccc(OC)c(NC(=O)Cn2c(=O)n(Cc3ccccc3)c(=O)c3ccccc32)c1 | -0.558% |
| CS(=O)(=O)N(CC(=O)Nc1ccc(F)cc1F)c1cc(Cl)c(Cl)cc1Cl | -0.649% |
| COC(CNC(=O)CC(NS(=O)(=O)c1ccc(C)cc1)c1ccco1)OC (stereo unspecified) | -0.827% |
| CCC(=O)Nc1c(C(=O)Nc2ccccc2)oc2ccccc12 | -0.454% |
| CCOc1ccc(NC(=O)COc2ccc(C)cc2C)cc1 | 0.102% |
| Cc1c(N=C(Nc2ccccc2)Nc2ccccc2)c(=O)n(-c2ccccc2)n1C | -0.384% |
| CCN(CC)CCOC(=O)c1ccc(OC)cc1OCCN(CC)CC | 1.9% |
| CC1(C)C(=O)C2(C(=O)Nc3cccc(C(F)(F)F)c3)CCC1C2 (stereo unspecified) | -0.111% |
| COc1ccc(CON2C(=O)c3ccccc3C2=O)cc1Cl | -1.06% |
| CCOC(=O)N1CCN(Cc2nc3c(c(=O)n(C)c(=O)n3C)n2CC(C)C)CC1 | -1.33% |
| CCOC(=O)C1=C(C)N=c2s/c(=C\c3ccc(OC)c(Br)c3)c(=O)n2C1c1ccc2c(c1)OCO2 (stereo unspecified) | 3.22% |
| CSCCNc1nc2nonc2nc1NC1CC1 | 0.51% |
| COP(=O)(OC)C(OC(=O)NC(=O)C(Cl)(Cl)Cl)c1ccccc1 (stereo unspecified) | 0.583% |
| COc1cccc(C2SCC(=O)N2c2cccc(C)c2)c1OC (stereo unspecified) | 5.36% (active) |
| C=C(C)CSc1nc2sc3c(c2c(=O)n1-c1ccc(OC)cc1)CC(C)(C)OC3 | 5.02% (active) |
| CCCC1CCC(c2ccc(-c3ccc(CC)cn3)cc2F)CC1 (stereo unspecified) | 3.24% |
| CCOC(=O)C1=CN(C)C=C(C(=O)OCC)C1c1ccc(OC)c(Br)c1 | -0.344% |
| Cc1cccn2c(=O)c3cc(C(=O)NC4CCCCC4)c(=N)n(C4CCCCC4)c3nc12 | 5.92% (active) |
| CC(C)CNC(=O)c1ccc(F)c(S(=O)(=O)N2CCOCC2)c1 | 1.07% |
| COc1cc(C=O)ccc1OCCOc1ccc(C=O)cc1OC | -1.4% |
| COc1cccc(CCNC(=O)CCc2nnc(COc3ccccc3)o2)c1 | -0.583% |
| Nc1cccc(N=Cc2c(O)[nH]c(=S)[nH]c2=O)c1 | -0.879% |
| CCOc1ccccc1-c1cc(C(=O)N2CCOCC2)c2ccccc2n1 | 13.1% (active) |

| Compound | activation |
| --- | --- |
| CC[n+]1c(/C=C/c2ccc(N(C)C)cc2)oc2ccccc21 | -0.273% |
| CCCCCC(=O)OCCNC(=O)c1cc2ccccc2oc1=O | -0.976% |
| Cc1sc(NC(=O)CN(C(=O)CCc2ccccc2)C2CCCC2)c(C(N)=O)c1C | 0.0057% |
| O=C(Cc1ccc([N+](=O)[O-])cc1)NCCC1=CCCCC1 | 0.571% |
| CCC(/C=C1\Sc2ccc(-c3ccccc3)cc2N1CC)=C\c1sc2ccc3ccccc3c2[n+]1CC | -0.19% |
| CC(=O)c1cccc(-c2cc(C(=O)Nc3ccc(N4CCOCC4)cc3)ccn2)c1 | 1.66% |
| COc1cc2c(cc1/C=C(\C#N)c1nc3ccccc3[nH]1)OCO2 | 0.566% |
| Cc1ccc(S(=O)(=O)Cn2nnnc2CN2CCN(c3ccccc3F)CC2)cc1 | 8.05% (active) |
| O/N=C(\C(=N\O)c1ccccc1)c1ccccc1 | -0.0395% |
| CCc1ccc(S(=O)(=O)NCc2csc(-c3ccccc3)n2)cc1 | -1.08% |
| O=C(CN1CCOCC1)Nc1c(Cl)cc(Cl)cc1Cl | 8.12% (active) |
| COc1ccc(Cl)cc1NC(=O)C1c2cc(OC)c(OC)cc2C(=O)N(C)C1c1ccc(OC)c(OC)c1 (stereo unspecified) | 4.36% |
| O=C(Nc1cccc(N2CCC(NCc3ccon3)CC2)c1)c1cccnc1 | 5.91% (active) |
| COc1ccc(NC(=O)c2cc3cccc(OC)c3oc2=O)cc1OC | -1.45% |
| COc1cccc(C(=O)COC(=O)c2c3c(nc4ccccc24)CCCC3)c1 | 1.21% |
| Cc1cc(C)nc(SCC(=O)N/N=C/c2ccc(Cl)cc2Cl)n1 | 0.39% |
| COc1cccc(-c2ccccc2NC(=O)C2CCN(C3CCOCC3)CC2)c1 | 0.21% |
| CC(C)c1ccc(N2C(=O)C3C(C2=O)C2(c4ccccc4)C(=O)C3(c3ccccc3)C(c3ccccc3)=C2c2ccccc2)cc1 (stereo unspecified) | 2.7% |
| CCn1c(SCC(=O)Nc2ccccc2Cl)nnc1-c1ccccc1N | 0.603% |
| Cc1nc([N+](=O)[O-])cn1CC(=O)C12CC3CC(CC(C3)C1)C2 | 0.332% |
| Cc1ccc(N2C(=O)CC(NCCN3CCOCC3)C2=O)cc1 (stereo unspecified) | 14% (active) |
| CCN(CC)CCNS(=O)(=O)c1ccc(Br)c(C)c1 | 0.131% |
| C=CCc1ccccc1OCCN1CCNCC1 | 5.95% (active) |

| Compound | activation |
| --- | --- |
| NC(=O)C12CC3CC(CC(C3)C1)C2 | -0.0547% |
| O=C(Nc1ccc(Cl)cc1F)c1ccc(SCC(=O)N2CCCCC2)c([N+](=O)[O-])c1 | 2.3% |
| CCOC(=O)c1cccc(NC(=O)/C=C/c2ccccc2)c1 | 5.45% (active) |
| Cc1ccc(N=Cc2c(O)[nH]c(=S)[nH]c2=O)cc1C | 0.392% |
| COc1ccc(COC(=O)NNC(=O)c2cccc(Cl)c2)cc1 | 6.17% (active) |
| Nc1cc(Cl)ccc1C(=O)OCC(=O)Nc1ccc(N2CCCCC2)cc1 | 2.3% |
| COC(=O)c1ccc2c(=O)nc3c(-c4ccccc4)n[nH]n3c2c1 | -1.93% |
| CCOC(=O)COc1cccc2c(=O)n(CC(=O)Nc3cccc(Cl)c3)ccc12 | -0.932% |
| COCCn1nnnc1C(c1cc2c(C)cc(C)cc2[nH]c1=O)N1CCCC(C)C1 (stereo unspecified) | 0.229% |
| CCOC(=O)c1ccc(NC(=O)c2ncn(-c3ccccc3)n2)cc1 | 5.91% (active) |
| COc1ccc(C(=O)CCNC(C(=O)O)C(C)O)cc1 (stereo unspecified) | -0.172% |
| COc1ccc(C2Nc3ccccc3C(=O)N2c2ccc(C)cc2)cc1COc1ccc(Cl)cc1 (stereo unspecified) | 2.56% |
| Cc1csc(COc2ccc(C(=O)NCc3cccs3)cc2)n1 | -2.02% |
| CCN1CCN(C(C)C(=O)Nc2cc(C)on2)CC1 (stereo unspecified) | -5.25% |
| Cc1ccc2oc(-c3cccc(NC(=O)c4ccc(F)cc4)c3)nc2c1 | 0.17% |
| CN(Cc1ccno1)C(=O)CC1C(=O)NCCN1Cc1ccoc1 (stereo unspecified) | 1.36% |
| Cc1ccc(N2NC3(CCCCC3)NC2=S)cc1C | 1.89% |
| CC(=O)Nc1nnc(CCOCC(C)OCCc2nnc(NC(C)=O)s2)s1 (stereo unspecified) | 5.04% (active) |
| Cc1ccc(C(=O)N/N=C\c2ccccc2O)cn1 | -0.843% |
| COC(=O)CCCNC(=O)CC1C(=O)NCCN1Cc1ccc2ccccc2c1 (stereo unspecified) | -0.306% |
| O=C(CSc1nnnn1-c1ccc2c(c1)OCCO2)NNC(=O)c1ccco1 | 2.23% |
| Cc1ccccc1C(=O)NCc1nc(-c2ccc(Cl)cc2)no1 | 6.7% (active) |
